Source: PubChem BioAssay
Shown are actives, neighbours in structure and some others; about 1.2% of the full set was active somewhere.
KCNH2 3.1 block = KCNH2 3.1 (human) potassium channel inhibition | U2OS KCNH2 3.1, thallium flux FluxOr; stronger effect = lower value | activity change, % (tested at about 1.8 µM) | actives 0.95% (n = 340,000) | AID 720553;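 active means maximum activity change below -70%; inconclusive means maximum activity change from -70% to -50%; inactive means maximum activity change above -50%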;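 further: thallium influx rate constant from kinetic fluorescence after stimulation buffer; on the % scale 0 is the no-effect control and ±100 the full control effect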
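Virally transduced U2OS (3.1 isoform, 4 h infection in dark at RT) → overnight 37 C → FluxOr + Red40 in HBSS/HEPES, 45 min → stimulation buffer, 2 min kinetic read → rate constant vs DMSO controls.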
TRPV1 potentiator = potentiators of human vanilloid receptor 1 (TRPV1); actives 0.02% (n = 320,000); potentiation, % at 8.33 µM; Q8NER1; TRPV1-expressing cells, Fluo-8 calcium influx, capsaicin EC20 potentiation; in the data active means potentiation above about 80%; inconclusive means between about 30% and that limit; further: 0% is about no effect
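TRPV1-expressing cells were cultured overnight at 35.5C and loaded with Fluo-8 calcium dye for 40 to 90 min at room temperature. After a 10 s baseline, compound was added and calcium influx was read kinetically for 3 min (ex 480/em 520 nm).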
KCNH2 WT inh = inhibitors of human wildtype KCNH2 potassium channel; Q12809; U2OS, BacMam KCNH2, thallium flux FluxOr; stronger effect = lower value; activity change, % at 1.84 µM; actives 0.37% (n = 340,000); AID 720551;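 active means maximum activity change below -70%; inconclusive means maximum activity change between -70% and -50%; inactive means maximum activity change above -50%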; further: on the % scale 0 is the no-effect control and ±100 the full control effect
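U2OS cells transduced with wild-type KCNH2 virus are loaded with FluxOr dye for 45 min, and thallium flux is measured in kinetic reads before and after stimulation buffer. Rate constants are normalized to DMSO controls.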
TRPV1 agonist = human TRPV1 agonism. Q8NER1. TRPV1-expressing cells, Fluo-8 calcium influx, agonist mode. activation, % at 8.33 µM. actives 0.19% (n = 320,000). AID 540275; in the data active means activation above about 80%; inconclusive means between about 30% and that limit; further: 0% is about no effect
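TRPV1-expressing cells were cultured overnight at 35.5C and loaded with Fluo-8 calcium dye for 40 to 90 min at room temperature. After a 10 s baseline, compound was added and calcium influx was read kinetically for 3 min (ex 480/em 520 nm).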
Active calls of the source: *; ? = inconclusive; · = no result given.

SMILES | KCNH2 3.1 block | TRPV1 potentiator | KCNH2 WT inh | TRPV1 agonist
NC(=O)C1(N2CCCCC2)CCN(C(=O)c2cc(COc3c(F)cccc3F)on2)CC1 | -13 | · | -9 | ·
CC(=O)c1ccc(NC(=O)C(C)OC(=O)/C=C/c2ccco2)cc1 (stereo not drawn) | 31 | · | 10 | ·
CCOc1ccc(/C=N/NC(=O)c2ccoc2C)cc1OC | 17 | 8 | 4 | -2
O=C(N/N=C/c1ccc(O)cc1)/C(=C/c1ccccc1)CCO | -88* | 17 | -3 | -3
CC(C)CCn1c(N2CCN(Cc3ccccc3)CC2)nc2c1c(=O)[nH]c(=O)n2C | · | -3 | · | 6
O=C(NCc1ccco1)C1CCN(c2nc3ccccc3n2Cc2ccc(F)cc2)CC1 | -104* | -4 | -152* | ?
COc1ccc(NC(=O)c2ccc(C)cc2)c(OC)c1 | -154* | -13 | -170* | 9
O=C(/C=C/c1ccco1)OCC(=O)N1CCCCC1 | 5 | · | -5 | ·
Cc1c(NC(=O)c2cccc(-c3cc4ccccc4oc3=O)c2)cccc1-c1nc2ncccc2o1 | -96* | -2 | -45 | 1
OCC1(Cc2ccccc2Cl)CCN(C/C=C/c2ccccc2)CC1 | -3 | -2 | 35 | 2
NC(=O)[C@H]1CC2(CC(c3cccc(NC(=O)COc4ccc(Cl)cc4)c3)=NO2)CN1C(=O)c1ccc(Cl)cc1 (stereo partly drawn) | -91* | -17 | -43 | 2
Cc1ncc(CN2CCCC(C(=O)Nc3ccc(-c4cccc(F)c4)cc3)C2)n1C (stereo not drawn) | -84* | 5 | -17 | -1
CCN(Cc1ccccc1)c1ccc(N=Nc2nn(C)c(C)c2[N+](=O)[O-])cc1 | -1 | -2 | 1 | 1
CCOCCCNC(=O)CN1C(=O)CSc2ccccc21 | -72* | 3 | 0 | -2
COc1ccc(Br)cc1C1NC(c2ccc3c(c2)OCO3)=CC(c2cc(Cl)ccc2O)N1 (stereo not drawn) | · | 15 | · | 5
CCOc1ccc(NC(=O)CN2C(=O)NC3(CCCCCC3)C2=O)cc1 | -6 | · | -10 | ·
CCOC(=O)C=Nc1c(N)n(C)c(=O)n(C)c1=O | -92* | -15 | -5 | 0
Cn1c(CCN2CCCCC2)nc2cc(NC(=O)COc3ccccc3)ccc21 | -86* | 0 | 23 | 1
O=C(CN1CCN(C/C=C/c2ccccc2)CC1)NCc1ccccc1 | -91* | 1 | · | 4
CN(c1ccccc1)S(=O)(=O)c1ccc(Cl)c(C(=O)OCC(=O)c2c(N)n(C)c(=O)n(C)c2=O)c1 | -6 | · | 2 | ·
CCN1CCN(C2=CC3=CC(=C(C#N)C#N)CCC3CC2)CC1 (stereo not drawn) | -14 | -21 | -19 | 99*
C[C@H]1CN([C@@H](C)CO)C(=O)c2cc(C#CC3CCCC3)cnc2O[C@H]1CN(C)C(=O)Cc1ccccn1 | 5 | · | 8 | ·
